Experimental data as given in publication PMC7862700, “An all-to-all approach to the identification of sequence-specific readers for epigenetic DNA modifications on cytosine”.

molecular target: T1, ELK4 (Homo sapiens, UniProt P28324-2 1-405); assay: DAPPL (digital affinity profiling via proximity ligation, sequencing); 10 mM Tris-HCl pH 7.5, 50 mM NaCl, 1 mM DTT, 4% glycerol, room temperature, 30 min; GST-TFs on glutathione beads, 16-mer random dsDNA library, 0.1% formaldehyde crosslink after washing; high values mean tight binding; conditions: protein: recombinant; tags: N-terminal GST; dsDNA, one strand shown
T1 sequence: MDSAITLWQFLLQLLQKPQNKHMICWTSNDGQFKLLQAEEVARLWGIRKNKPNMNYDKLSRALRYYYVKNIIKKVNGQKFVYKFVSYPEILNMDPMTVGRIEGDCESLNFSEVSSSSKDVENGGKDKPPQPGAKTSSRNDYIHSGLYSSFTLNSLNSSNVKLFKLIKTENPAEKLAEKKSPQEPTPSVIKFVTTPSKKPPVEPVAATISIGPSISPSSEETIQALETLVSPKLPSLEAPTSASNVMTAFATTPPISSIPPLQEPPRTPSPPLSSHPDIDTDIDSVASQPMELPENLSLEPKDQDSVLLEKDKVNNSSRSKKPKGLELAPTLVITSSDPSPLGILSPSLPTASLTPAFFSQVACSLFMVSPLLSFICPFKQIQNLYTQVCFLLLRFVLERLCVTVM
How it was run: (§1)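 Human transcription factors were made in yeast as GST fusions, captured on glutathione beads and barcoded with DNA. With a tag-only sample included, the pool was incubated with 200 nmole of a random double-stranded 16-mer DNA library in Tris/NaCl/DTT/glycerol buffer at room temperature for 30 min, then crosslinked with 0.1% formaldehyde after washing, ligated by proximity, amplified and sequenced. For binding signal, each hexamer's read frequency for a factor is divided by its frequency for the tag-only sample.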

Sequence | binding signal
TACCGC | 1.14 fold enrichment (6-mer frequency, TF over GST control)
TGCATA | 1.13 fold enrichment (6-mer frequency, TF over GST control)
AAGTCA | 1.18 fold enrichment (6-mer frequency, TF over GST control)
CGCTCA | 1.32 fold enrichment (6-mer frequency, TF over GST control)
TCACCC | 1.16 fold enrichment (6-mer frequency, TF over GST control)
CTCAGT | 1.19 fold enrichment (6-mer frequency, TF over GST control)
CCTCGG | 1.24 fold enrichment (6-mer frequency, TF over GST control)
TGATGT | 1.31 fold enrichment (6-mer frequency, TF over GST control)
TCCGTT | 1.48 fold enrichment (6-mer frequency, TF over GST control)
CGGTTT | 1.23 fold enrichment (6-mer frequency, TF over GST control)
CTACGT | 1.24 fold enrichment (6-mer frequency, TF over GST control)
TCACAT | 1.17 fold enrichment (6-mer frequency, TF over GST control)
TCAATG | 1.04 fold enrichment (6-mer frequency, TF over GST control)
ACCACT | 1.29 fold enrichment (6-mer frequency, TF over GST control)
TTGTTG | 1.19 fold enrichment (6-mer frequency, TF over GST control)
GGCATT | 1.08 fold enrichment (6-mer frequency, TF over GST control)
CCTAGA | 1.07 fold enrichment (6-mer frequency, TF over GST control)
ACCTTG | 1.21 fold enrichment (6-mer frequency, TF over GST control)
AACGGC | 1.24 fold enrichment (6-mer frequency, TF over GST control)
TCATGC | 1.27 fold enrichment (6-mer frequency, TF over GST control)

Sequence | binding signal
AAACGG | 1.19 fold enrichment (6-mer frequency, TF over GST control)
CCTGTA | 1.16 fold enrichment (6-mer frequency, TF over GST control)
TACAGG | 1.26 fold enrichment (6-mer frequency, TF over GST control)
ACCGCC | 1.23 fold enrichment (6-mer frequency, TF over GST control)
ATCACA | 1.02 fold enrichment (6-mer frequency, TF over GST control)
CCTACC | 1.22 fold enrichment (6-mer frequency, TF over GST control)
TGCTGA | 1.11 fold enrichment (6-mer frequency, TF over GST control)
TGCAAT | 1.28 fold enrichment (6-mer frequency, TF over GST control)
TGTATA | 1.22 fold enrichment (6-mer frequency, TF over GST control)
GGCTTA | 1.16 fold enrichment (6-mer frequency, TF over GST control)
AAAGGG | 1.1 fold enrichment (6-mer frequency, TF over GST control)
GCCTCC | 1.22 fold enrichment (6-mer frequency, TF over GST control)
GATATC | 1.49 fold enrichment (6-mer frequency, TF over GST control)
TACCCA | 1.02 fold enrichment (6-mer frequency, TF over GST control)
CTGACC | 1.31 fold enrichment (6-mer frequency, TF over GST control)
CCATCA | 1.24 fold enrichment (6-mer frequency, TF over GST control)
TACGTC | 1.14 fold enrichment (6-mer frequency, TF over GST control)
ATACGT | 1.15 fold enrichment (6-mer frequency, TF over GST control)
GGATAT | 1.48 fold enrichment (6-mer frequency, TF over GST control)
GGTCTA | 1.04 fold enrichment (6-mer frequency, TF over GST control)

molecular target: T2, ETV2 (Homo sapiens, UniProt O00321 1-342); assay: as above; conditions: protein: recombinant; tags: N-terminal GST; dsDNA, one strand shown
T2 sequence: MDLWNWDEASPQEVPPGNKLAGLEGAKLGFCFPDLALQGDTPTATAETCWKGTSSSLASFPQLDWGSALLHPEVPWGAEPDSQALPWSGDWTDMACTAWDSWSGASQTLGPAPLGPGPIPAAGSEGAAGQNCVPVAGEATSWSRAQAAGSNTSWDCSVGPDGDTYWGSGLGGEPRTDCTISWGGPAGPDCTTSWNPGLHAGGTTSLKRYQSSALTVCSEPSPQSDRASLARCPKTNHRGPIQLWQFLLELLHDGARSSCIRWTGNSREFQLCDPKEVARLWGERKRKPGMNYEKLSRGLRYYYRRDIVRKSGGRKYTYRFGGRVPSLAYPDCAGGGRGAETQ
How it was run: as §1

Sequence | binding signal
TACCGC | 1.16 fold enrichment (6-mer frequency, TF over GST control)
TGCATA | 1.02 fold enrichment (6-mer frequency, TF over GST control)
AAGTCA | 1.21 fold enrichment (6-mer frequency, TF over GST control)
CGCTCA | 1.26 fold enrichment (6-mer frequency, TF over GST control)
TCACCC | 1.01 fold enrichment (6-mer frequency, TF over GST control)
CTCAGT | 1.2 fold enrichment (6-mer frequency, TF over GST control)
CCTCGG | 1.24 fold enrichment (6-mer frequency, TF over GST control)
TGATGT | 1.26 fold enrichment (6-mer frequency, TF over GST control)
TCCGTT | 1.44 fold enrichment (6-mer frequency, TF over GST control)
CGGTTT | 1.11 fold enrichment (6-mer frequency, TF over GST control)
CTACGT | 1.03 fold enrichment (6-mer frequency, TF over GST control)
TCACAT | 1.32 fold enrichment (6-mer frequency, TF over GST control)
TCAATG | 1.05 fold enrichment (6-mer frequency, TF over GST control)
ACCACT | 1.27 fold enrichment (6-mer frequency, TF over GST control)
TTGTTG | 1.09 fold enrichment (6-mer frequency, TF over GST control)
GGCATT | 1.02 fold enrichment (6-mer frequency, TF over GST control)
ACCTTG | 1.4 fold enrichment (6-mer frequency, TF over GST control)
AACGGC | 1.21 fold enrichment (6-mer frequency, TF over GST control)
